Here are results for 21 compounds from PubChem BioAssay (NCATS).

A short description of test [1]: qHTS Assay for Lipid Storage Modulators (AID 1519). For activity change, negative = inhibition: % is set by controls: 0 for no effect and ±100 for the full control effect. To be noted: Drosophila S3 cells, BODIPY lipid droplet/cell ratio, laser cytometry, cells loaded with oleic acid. Put shortly: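 Cells seeded at 5,000 per well were treated with compounds over a concentration series and loaded with oleic acid (400 uM, as added). Lipid droplet fluorescence (488 nm excitation, 500-530 nm channel) was read by laser-scanning cytometry and normalized to 20 uM Triacsin C.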

The nature of test [2]: Cell Viability - LYMP1-002 - Assay at 40 hr (AID 994; active = well fitted curve in the direction sought with a large enough effect; an effect the other way counts as inactive or inconclusive;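 note: 0% = DMSO only and full inhibition = 92 µM tetraoctylammonium bromide; nearly all actives have a fitted effect of over 60% in size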). To be noted: LYMP1-002 lymphoblastoid cell viability; series mostly up to 92.2 µM. The method in brief:
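LYMP1-002 human lymphoblastoid cells (2500/well, complete medium) were treated with compounds for 40 hr at 37 C. Intracellular ATP was measured by CellTiter-Glo luminescence, and AC50 values came from Hill-equation fits of concentration-response data; tetraoctylammonium bromide was the positive control.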

For test [3], the target named is alpha-glucosidase (Oryza sativa, rice) (UniProt Q653V4). Kind of test: Counterscreen for Glucocerebrosidase Inhibitors: qHTS Assay for Rice alpha-Glucosidase at pH 5.0 (AID 997; active = well fitted curve in the direction sought with a large enough effect; an effect the other way counts as inactive or inconclusive;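 note: 0% = full activity with enzyme and -100% = basal without enzyme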). To be noted: rice alpha-glucosidase enzyme activity; series mostly up to 76.9 µM. Put shortly:
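Rice alpha-glucosidase (4 nM final) with 400 uM 4-methylumbelliferyl-alpha-D-glucopyranoside in citrate buffer pH 5.0, 20 min at room temperature, stopped at pH 10; fluorescence 365/440 nm, compounds 0.7 nM–77 uM, AC50 from Hill fits.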
In general terms: Counterscreens check selectivity or assay interference.

[4] abbreviates: measured here: cell count channel max response.
Setting [5] is: measured here: lipid channel max response.

Each structure is given as a SMILES string. Several values for one entry are separate records, joined by “and”; a condition that tells them apart may be missing. Equal values may be shown once. Inconclusive results are not listed. Activity calls are given as the source filed them. Unless noted, calls come from the whole dose curve.

`Cc1cccc(Nc2ccccc2C(=O)O)c1C`: the activity change, negative = inhibition in test [1] (at 25.7 µM (top of the series)) was -1.13% (inactive); in test [1] (at 57.5 µM (top of the series)), 13.8% (inactive). Also, the max response in test [1] (setting [4]) was -7.11% and 0.438%; in test [1] (setting [5]), -8.71% and 19.7%.

`NCc1ccc(S(N)(=O)=O)cc1`: the figures for the activity change, negative = inhibition in test [1] (at 25.7 µM (top of the series)) and in test [1] (at 57.5 µM (top of the series)) were -2.86% (inactive) and 9.84% (inactive), respectively. The max response is -7.52% and 18.9% in test [1] (setting [4]); -8.55% and 31.3% in test [1] (setting [5]).

On to `NC(N)=NCCN1CCCCCCC1`, for which the results for the activity change, negative = inhibition in test [1] (at 25.7 µM (top of the series)) and in test [1] (at 57.5 µM (top of the series)) were -2.42% (inactive) and 6.2% (inactive), respectively. In addition, the max response in test [1] (setting [4]) is 3.46% and 15.5%; in test [1] (setting [5]), 0.449% and 29.6%.

Regarding `CC(=O)N[C@@H](CC(C)C)C(=O)O`, in test [1] (at 25.7 µM (top of the series)), the activity change, negative = inhibition is -0.448% (inactive). The max response is -13.9% in test [1] (setting [4]) and -14.5% in test [1] (setting [5]).

`C1CCN2C[C@@H]3C[C@@H](CN4CCCC[C@@H]34)[C@H]2C1`: the activity change, negative = inhibition in test [1] (at 57.5 µM (top of the series)) is 2.67% (inactive). In addition, the max response stood at 14.6% in test [1] (setting [4]) and 18.3% in test [1] (setting [5]).

Regarding `CCCCC1(COC(=O)CCC(=O)O)C(=O)N(c2ccccc2)N(c2ccccc2)C1=O`, the activity change, negative = inhibition in test [1] (at 25.7 µM (top of the series)) is -3.4% (inactive); in test [1] (at 57.5 µM (top of the series)), 5.77% (inactive). For the same compound, the max response is -9.42% and 23.5% in test [1] (setting [4]); -12.6% and 36.6% in test [1] (setting [5]).

Regarding `O=c1[nH]cnc2nc[nH]c12`, in test [1] (at 57.5 µM (top of the series)), the activity change, negative = inhibition was 6.77% (inactive). In addition, the results for the max response in test [1] (setting [4]) and in test [1] (setting [5]) were 11.9% and 19.1%, respectively.

On to `CCS(=O)(=O)CCn1c([N+](=O)[O-])cnc1C`, for which the activity change, negative = inhibition in test [1] (at 25.7 µM (top of the series)) was -0.644% (inactive); in test [1] (at 57.5 µM (top of the series)), 8.24% (inactive). The max response in test [1] (setting [4]) is -6.2% and 14.4%; in test [1] (setting [5]) it was -8.29% and 29%.

In the case of `CCCNC(C)(C)COC(=O)c1ccccc1`, the activity change, negative = inhibition in test [1] (at 25.7 µM (top of the series)) was -1.27% (inactive). Besides, the values for the max response in test [1] (setting [4]) and in test [1] (setting [5]) were -4.93% and -6.33%, respectively.

Regarding `NS(=O)(=O)c1cc2c(cc1C(F)(F)F)NCNS2(=O)=O`, the activity change, negative = inhibition was -1.44% (inactive) in test [1] (at 25.7 µM (top of the series)) and 2.96% (inactive) in test [1] (at 57.5 µM (top of the series)). The max response in test [1] (setting [4]) was -0.735% and 18.6%; in test [1] (setting [5]), -2.63% and 23.7%.

Take `COc1ccc(NS(=O)(=O)c2ccc(N)cc2)nn1`: in test [1] (at 25.7 µM (top of the series)), the activity change, negative = inhibition was 0.554% (inactive). Also, the results for the max response in test [1] (setting [4]) and in test [1] (setting [5]) were 3.32% and 3.23%, respectively.

With `C[N+](C)(C)CC[N+]1(C)Cc2c(Cl)c(Cl)c(Cl)c(Cl)c2C1`, in test [1] (at 57.5 µM (top of the series)), the activity change, negative = inhibition was 0.877% (inactive). For the same compound, the values for the max response in test [1] (setting [4]) and in test [1] (setting [5]) were -22.8% and -20.9%, respectively.

For `Cn1c(=O)c2c(ncn2CCO)n(C)c1=O`, the figures for the activity change, negative = inhibition in test [1] (at 25.7 µM (top of the series)) and in test [1] (at 57.5 µM (top of the series)) were -0.0249% (inactive) and 6.15% (inactive), respectively. Also, the max response in test [1] (setting [4]) is 7.29% and 18.9%; in test [1] (setting [5]) it was 6.36% and 16.1%.

As to `CCN(CC)CCOC(=O)C(c1ccccc1)c1ccccc1`, the results for the activity change, negative = inhibition in test [1] (at 25.7 µM (top of the series)) and in test [1] (at 57.5 µM (top of the series)) were -0.714% (inactive) and -3.74% (inactive), respectively. The max response in test [1] (setting [4]) is -10.9% and -9.85%; in test [1] (setting [5]), -13.6% and -9.37%.

On to `CC(=O)Nc1ccccc1`, for which, in test [2], the result was inactive. The activity change, negative = inhibition in test [1] (at 57.5 µM (top of the series)) was 8.44% (inactive). In addition, the max response was 6.17% in test [1] (setting [4]) and 17.6% in test [1] (setting [5]).

Regarding `CCCCCC(N)=O`, the call in test [2] was inactive.

`COc1ccc(O)cc1`: the compound was called inactive in test [2].

With `O=C(O)CCCCC1CCSS1` (configuration not stated), in test [2], the compound was called inactive. Further, the activity change, negative = inhibition in test [1] (at 57.5 µM (top of the series)) is 3.99% (inactive). The max response is 11.5% in test [1] (setting [4]) and 16.4% in test [1] (setting [5]).

With `Cc1cc(C)nc(NS(=O)(=O)c2ccc(N)cc2)n1`, in test [2], the compound was called inactive. For the same compound, the activity change, negative = inhibition in test [1] (at 25.7 µM (top of the series)) is 1% (inactive); in test [1] (at 57.5 µM (top of the series)), 8.29% (inactive). Also, the max response in test [1] (setting [4]) was -2.08% and -9.55%; in test [1] (setting [5]) it was -2.98% and 1.72%.

As to `C=CCNC(N)=S`, the compound was called inactive in test [2].

In the case of `NC(=O)CC[C@@H](N)C(=O)O`, the compound was called inactive in test [3].
